Values without a mark were called inactive. For some assays here: Entries with a potency or affinity are not part of this list. Calls of active or inactive are those of the source. Unless noted, the rule behind the calls is not given here.

Data on 19 compounds can be found in PubChem BioAssay.

Assay [1] is described as follows: antimalarial activity against Dd2 strain (AID 2302;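 active = growth inhibition above 50% at the single 2 µM test dose, taken to imply half-maximal potency below 2 µM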;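 note: 0% = DMSO untreated growth and 100% = chloroquine plus artemisinin killed control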). The settings on record: P. falciparum Dd2 in RBCs, LDH growth readout, 72 h; at 2 µM; hits give high values.
Assay [2] in a line: human hepatoma cell viability loss – ATP luminescence, cytotoxicity control for P. falciparum antimalarial project, primary screen (AID 2303;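 active = inhibition above 50%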;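 note: 0% = DMSO wells and 100% = digitonin-killed cells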). The conditions noted are these: HepG2 viability, 24-48 h, at 10 µM, hits give high values.
Assay [3] concerns the target L-lactate dehydrogenase (Plasmodium falciparum (isolate CDC / Honduras)) (UniProt Q27743). The assay is described as follows: PfLDH activity inhibition – cell lysate, 3D7 strain, counter-screen for P. falciparum growth inhibition project (AID 2304).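 Note: 0% = vehicle and 100% = reference inhibitor.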 The conditions noted are these: P. falciparum 3D7 crude extract, LDH APAD/NBT absorbance; at 2 µM; hits give high values.
Assay [4] can be described thus: inhibition of 3D7 malaria parasite growth – strain 3D7 (AID 2306).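 Note: 0% = DMSO wells and 100% = chloroquine plus artemisinin control wells.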 The conditions noted are these: P. falciparum 3D7 erythrocytic growth, LDH absorbance, 72 h; at 2 µM; hits give high values.
Assay [5] addresses Calcium-dependent protein kinase 1 (Plasmodium falciparum (isolate 3D7)) (UniProt P62344). Put plainly: PfCDPK1 kinase inhibitors, biochemical, TCAMS library (AID 1159585; cut-off not given, nearly all actives have IC50 up to about 0.98 µM;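 note: inhibitors leave more ATP so luminescence rises with inhibition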). The conditions noted are these: recombinant PfCDPK1, Kinase-Glo ATP depletion luminescence.
Assay [6] deals with Plasmodium falciparum protein kinase 6 (PK6, PF3D7_1337100) (UniProt Q8IDW1). The assay is described as follows: PfPK6 kinase inhibitors, biochemical, TCAMS library (AID 1159586). The conditions noted are these: recombinant PfPK6, Kinase-Glo ATP depletion luminescence.
Assay [7] concerns the target Protein kinase 7 (PK7), Plasmodium falciparum 3D7 (PF3D7_0213400) (UniProt Q7YTF7). Put plainly: inhibition of Plasmodium PK7 catalytic activity – biochemical, TCAMS antimalarial set, Kinase-Glo luminescence (AID 1159587). The conditions noted are these: recombinant PfPK7, Kinase-Glo ATP depletion luminescence.
Assay [8] addresses Calcium-dependent protein kinase 4 (Plasmodium falciparum (isolate 3D7)) (UniProt Q8IBS5). The assay is described as follows: PfCDPK4 kinase inhibitors, biochemical, TCAMS library (AID 1159588; cut-off not given, nearly all actives have IC50 up to about 0.91 µM). The settings on record: recombinant PfCDPK4, Kinase-Glo ATP depletion luminescence.

Sequence of Calcium-dependent protein kinase 4 (Plasmodium falciparum (isolate 3D7)) (Q8IBS5 whole entry, looked up): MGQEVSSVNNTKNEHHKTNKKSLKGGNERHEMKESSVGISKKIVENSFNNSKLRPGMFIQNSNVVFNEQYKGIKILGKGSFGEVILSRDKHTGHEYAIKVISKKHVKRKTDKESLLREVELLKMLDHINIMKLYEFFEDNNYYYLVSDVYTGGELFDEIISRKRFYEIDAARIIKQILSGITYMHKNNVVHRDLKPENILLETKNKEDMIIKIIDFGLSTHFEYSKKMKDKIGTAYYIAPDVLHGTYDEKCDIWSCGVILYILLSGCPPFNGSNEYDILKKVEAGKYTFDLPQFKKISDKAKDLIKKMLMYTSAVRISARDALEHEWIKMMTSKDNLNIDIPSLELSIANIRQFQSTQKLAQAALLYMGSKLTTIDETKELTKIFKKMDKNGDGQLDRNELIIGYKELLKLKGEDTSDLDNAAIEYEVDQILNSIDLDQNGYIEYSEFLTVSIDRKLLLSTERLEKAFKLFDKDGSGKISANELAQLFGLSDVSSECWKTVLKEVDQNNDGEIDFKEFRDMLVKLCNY
Sequence of Calcium-dependent protein kinase 1 (Plasmodium falciparum (isolate 3D7)) (P62344 whole entry, looked up): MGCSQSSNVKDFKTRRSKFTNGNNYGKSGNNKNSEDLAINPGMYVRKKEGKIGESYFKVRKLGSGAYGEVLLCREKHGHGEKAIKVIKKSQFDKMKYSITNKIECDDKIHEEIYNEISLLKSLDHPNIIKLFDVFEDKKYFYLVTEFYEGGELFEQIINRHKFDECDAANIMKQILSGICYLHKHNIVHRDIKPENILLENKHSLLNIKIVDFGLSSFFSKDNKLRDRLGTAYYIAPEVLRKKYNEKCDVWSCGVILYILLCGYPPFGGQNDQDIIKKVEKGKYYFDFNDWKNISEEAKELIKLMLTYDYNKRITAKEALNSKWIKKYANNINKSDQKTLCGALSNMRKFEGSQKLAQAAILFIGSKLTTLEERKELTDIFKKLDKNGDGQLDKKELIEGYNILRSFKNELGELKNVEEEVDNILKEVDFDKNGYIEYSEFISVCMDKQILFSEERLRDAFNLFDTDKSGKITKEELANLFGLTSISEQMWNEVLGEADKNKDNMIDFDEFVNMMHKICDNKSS
Sequence of Plasmodium falciparum protein kinase 6 (PK6, PF3D7_1337100) (Q8IDW1 1-305): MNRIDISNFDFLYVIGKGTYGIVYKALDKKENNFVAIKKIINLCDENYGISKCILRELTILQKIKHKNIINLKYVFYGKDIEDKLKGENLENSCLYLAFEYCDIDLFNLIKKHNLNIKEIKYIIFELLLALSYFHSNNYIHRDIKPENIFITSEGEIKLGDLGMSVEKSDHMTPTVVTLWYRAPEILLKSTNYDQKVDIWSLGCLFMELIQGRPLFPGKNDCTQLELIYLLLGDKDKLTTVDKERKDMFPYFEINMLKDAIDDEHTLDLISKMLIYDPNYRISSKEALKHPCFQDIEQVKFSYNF
Sequence of L-lactate dehydrogenase (Plasmodium falciparum (isolate CDC / Honduras)) (Q27743 whole entry, looked up): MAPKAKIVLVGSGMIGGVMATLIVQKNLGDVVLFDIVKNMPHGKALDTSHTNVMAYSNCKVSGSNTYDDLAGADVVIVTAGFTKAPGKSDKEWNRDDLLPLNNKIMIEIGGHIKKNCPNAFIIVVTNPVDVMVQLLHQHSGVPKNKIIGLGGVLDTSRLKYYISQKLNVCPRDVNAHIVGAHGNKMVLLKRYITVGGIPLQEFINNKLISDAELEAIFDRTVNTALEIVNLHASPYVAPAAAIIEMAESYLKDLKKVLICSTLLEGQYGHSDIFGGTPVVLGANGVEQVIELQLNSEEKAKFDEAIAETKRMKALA
Sequence of Protein kinase 7 (PK7), Plasmodium falciparum 3D7 (PF3D7_0213400) (Q7YTF7 1-343): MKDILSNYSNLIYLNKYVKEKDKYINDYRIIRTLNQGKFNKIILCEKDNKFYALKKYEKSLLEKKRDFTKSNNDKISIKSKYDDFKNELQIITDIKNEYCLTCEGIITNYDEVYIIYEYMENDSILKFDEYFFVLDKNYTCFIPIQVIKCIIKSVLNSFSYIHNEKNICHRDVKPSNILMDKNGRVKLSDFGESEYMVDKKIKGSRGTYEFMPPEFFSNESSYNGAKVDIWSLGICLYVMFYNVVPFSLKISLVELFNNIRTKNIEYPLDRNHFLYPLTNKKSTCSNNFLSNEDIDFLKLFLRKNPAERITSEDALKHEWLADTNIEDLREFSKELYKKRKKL

Regarding `CCNc1cc(C(=O)N[C@@H](Cc2ccccc2)[C@H](O)CNC(C)CCCC(C)C)cc(N2CCCS2(=O)=O)c1` (some centres not stated), the growth inhibition in assay [1] is 98% (active); in assay [4], 99% (active). For the same compound, the inhibition is 2% in assay [2] and 5% in assay [3]. In addition, the result in assay [5], in assay [6], in assay [7] and in assay [8] was inactive.

Regarding `c1cc(COc2ccc(C3=NCCN3)cc2)nc(COc2ccc(C3=NCCN3)cc2)c1`, the growth inhibition is 98% (active) in assay [1] and 100% (active) in assay [4]. The inhibition in assay [2] was 8%; in assay [3], -2%. Further, the result in assay [5], in assay [6], in assay [7] and in assay [8] was inactive.

Turning to `FC(F)(F)c1cccc(CCNc2nccc(NCc3ccccc3Cl)n2)c1`, the growth inhibition in assay [1] is 38%; in assay [4] it was 89% (active). The figures for the inhibition in assay [2] and in assay [3] were 31% and 1%, respectively. Moreover, the result in assay [5], in assay [6], in assay [7] and in assay [8] was inactive.

As to `Cc1cccc2[nH]c(-c3ccc(-c4ccc(NC(=O)CN5CCN(C)CC5)cc4)s3)nc12`, the figures for the growth inhibition in assay [1] and in assay [4] were 86% (active) and 95% (active), respectively. The inhibition is 56% (active) in assay [2] and -9% in assay [3]. Moreover, the outcome in assay [5], in assay [6], in assay [7] and in assay [8] was inactive.

As for `O=C(Cn1c(CCc2cccc(F)c2F)nc(=O)c2ccccc21)N(CCCN1CCCCC1)Cc1ccc(-c2ccc(C(F)(F)F)cc2)cc1`, the growth inhibition in assay [1] was 94% (active); in assay [4] it was 103% (active). For the same compound, the inhibition in assay [2] is 100% (active); in assay [3], -2%. The outcome in assay [5], in assay [6], in assay [7] and in assay [8] was inactive.

For the compound `Cc1[nH]n(-c2cccc(Cl)c2)c(=O)c1-c1ccc(Cl)cc1`, the growth inhibition in assay [1] is 41%; in assay [4] it was 99% (active). The inhibition was 0% in assay [2] and -8% in assay [3]. The outcome in assay [5], in assay [6], in assay [7] and in assay [8] was inactive.

With `COc1ccc(C(=O)Nc2ccc(-c3ccc([N+](=O)[O-])cc3)cc2)cc1CCCN(C)C`, the growth inhibition in assay [1] is 9%; in assay [4], 98% (active). The figures for the inhibition in assay [2] and in assay [3] were 20% and 1%, respectively. In addition, the outcome in assay [5], in assay [6], in assay [7] and in assay [8] was inactive.

Take `N#Cc1cc(C(=O)c2cc(Cl)ccc2O)cn(-c2cccc(C(F)(F)F)c2)c1=O`: the growth inhibition in assay [1] was 7%; in assay [4], 87% (active). For the same compound, the inhibition was -1% in assay [2] and -2% in assay [3]. The outcome in assay [5], in assay [6], in assay [7] and in assay [8] was inactive.

On to `CCN(CC)CCNC(=O)c1ccc(NC(=O)c2cc(-c3ccncc3)nc3ccccc23)cc1`, for which the results for the growth inhibition in assay [1] and in assay [4] were 2% and 97% (active), respectively. For the same compound, the inhibition was 1% in assay [2] and -3% in assay [3]. Besides, the result in assay [5], in assay [6], in assay [7] and in assay [8] was inactive.

For `Fc1cccc(C=NNc2ccnc3ccc(C(F)(F)F)cc23)c1`, the growth inhibition in assay [1] was 97% (active); in assay [4], 100% (active). Also, the inhibition in assay [2] is -2%; in assay [3], -4%. The outcome in assay [5], in assay [6], in assay [7] and in assay [8] was inactive.

Turning to `CCNC(C)(C)CN(Cc1ccc(-c2ccc(C(F)(F)F)cc2)cc1)C(=O)Cn1c(CCc2cccc(F)c2F)nc(=O)c2ccccc21`, the results for the growth inhibition in assay [1] and in assay [4] were 70% (active) and 97% (active), respectively. Further, the inhibition in assay [2] is 47%; in assay [3], -7%. The outcome in assay [5], in assay [6], in assay [7] and in assay [8] was inactive.

`COc1ccc(C2C(C(=O)OC3CCCCC3)=C(C)NC3=C2C(=O)CCC3)cc1Br` (configuration not stated): the growth inhibition in assay [1] is 94% (active); in assay [4] it was 95% (active). The inhibition is 7% in assay [2] and -7% in assay [3]. In addition, the outcome in assay [5], in assay [6], in assay [7] and in assay [8] was inactive.

On to `CCC(C)c1ccc(NC(=O)C(C)c2ccc([N+](=O)[O-])cc2)cc1` (configuration not stated), for which the growth inhibition is 100% (active) in assay [1] and 101% (active) in assay [4]. Further, the values for the inhibition in assay [2] and in assay [3] were 14% and -3%, respectively. Also, the result in assay [5], in assay [6], in assay [7] and in assay [8] was inactive.

Take `CC(CN(C)C)C(=O)Nc1ccc(-c2ccc(-c3nc4ccccc4[nH]3)cc2)cc1` (configuration not stated): the growth inhibition in assay [1] was 83% (active); in assay [4], 99% (active). Also, the figures for the inhibition in assay [2] and in assay [3] were 2% and -3%, respectively. Moreover, the result in assay [5], in assay [6], in assay [7] and in assay [8] was inactive.

In the case of `CCCCCCCCCCS(=O)(=O)N[C@H](COCc1cccc(Oc2ccccc2)c1)COP(=O)(O)OC`, the growth inhibition in assay [1] is -3%; in assay [4], 87% (active). The results for the inhibition in assay [2] and in assay [3] were -1% and -8%, respectively. Besides, the outcome in assay [5], in assay [6], in assay [7] and in assay [8] was inactive.

As to `COc1ccc(CNCc2ccc(-c3cccc(-c4nc5ccccc5[nH]4)c3)cc2)cc1`, the growth inhibition was 85% (active) in assay [1] and 101% (active) in assay [4]. Further, the inhibition in assay [2] was 57% (active); in assay [3], -3%. Moreover, the result in assay [5], in assay [6], in assay [7] and in assay [8] was inactive.

`Oc1ccc2[nH]c(-c3cccc(F)c3)nc2c1CN1CCC(N2CCCC2)CC1`: the growth inhibition in assay [1] was 54% (active); in assay [4] it was 100% (active). For the same compound, the inhibition in assay [2] is 0%; in assay [3], -6%. Also, the outcome in assay [5], in assay [6], in assay [7] and in assay [8] was inactive.

With `Cc1cccc2[nH]c(-c3ccc(-c4ccc(C(=O)NCCN5CCCC5)cc4)cc3)nc12`, the growth inhibition in assay [1] was 77% (active); in assay [4], 101% (active). For the same compound, the inhibition in assay [2] is 25%; in assay [3], 3%. Also, the outcome in assay [5], in assay [6], in assay [7] and in assay [8] was inactive.

As for `CC1(C)N=C(N)N=C(N)N1OCOc1cc(Cl)c(Cl)cc1Cl`, the figures for the growth inhibition in assay [1] and in assay [4] were 98% (active) and 96% (active), respectively. Further, the inhibition in assay [2] was 66% (active); in assay [3], -3%. In addition, the outcome in assay [5], in assay [6], in assay [7] and in assay [8] was inactive.
